Results: the supplement of paper PMC10849652
Targets with a hit are over-represented here; the source holds about 7,900 in all. About 0.6% of all pairs of compound and target were hits. A number with no mark means an inactive call.

The targets below were run with c1cn2cc(-c3ccc4cn[nH]c4c3)nc(Nc3ccc(N4CCOCC4)cc3)c2n1 [entospletinib] (assay: log2 fold change, soluble protein after heating vs DMSO (PISA); higher = thermal stabilisation; K562 cells, 10 uM, 30 min; active = over 0.2 and 3.5 SD of the protein, either way, in both replicates (recomputed)).
Procedure, shortened: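 Aliquots of K562 cells (2×10^6 cells/mL) treated with 10 μM compound for 30 min were heated for 3 min over 48°C-58°C. After pooling and extraction in PBS with 0.5% NP-40 at 4°C, soluble protein from a 21,000xg, 90 min spin was quantified by TMTpro 16plex LC-MS/MS with channel sums equalised. Thermal stability is expressed against control samples, from duplicates, as a log2 fold change.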

UniProt Q03013, sequence (Q03013 whole entry, looked up): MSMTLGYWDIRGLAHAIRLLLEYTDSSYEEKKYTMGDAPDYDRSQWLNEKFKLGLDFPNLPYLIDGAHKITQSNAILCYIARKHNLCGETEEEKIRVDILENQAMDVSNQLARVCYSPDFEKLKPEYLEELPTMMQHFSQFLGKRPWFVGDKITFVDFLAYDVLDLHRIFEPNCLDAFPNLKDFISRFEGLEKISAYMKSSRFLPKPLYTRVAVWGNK
UniProt O14893, sequence (O14893 whole entry, looked up): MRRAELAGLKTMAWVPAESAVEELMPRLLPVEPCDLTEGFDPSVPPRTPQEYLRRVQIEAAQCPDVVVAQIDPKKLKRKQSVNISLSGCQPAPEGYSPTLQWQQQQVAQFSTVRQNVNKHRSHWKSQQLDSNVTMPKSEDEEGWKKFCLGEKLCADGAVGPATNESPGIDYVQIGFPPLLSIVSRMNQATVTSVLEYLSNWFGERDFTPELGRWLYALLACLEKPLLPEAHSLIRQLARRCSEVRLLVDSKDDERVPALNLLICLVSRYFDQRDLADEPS
UniProt P39748, sequence (P39748 whole entry, looked up): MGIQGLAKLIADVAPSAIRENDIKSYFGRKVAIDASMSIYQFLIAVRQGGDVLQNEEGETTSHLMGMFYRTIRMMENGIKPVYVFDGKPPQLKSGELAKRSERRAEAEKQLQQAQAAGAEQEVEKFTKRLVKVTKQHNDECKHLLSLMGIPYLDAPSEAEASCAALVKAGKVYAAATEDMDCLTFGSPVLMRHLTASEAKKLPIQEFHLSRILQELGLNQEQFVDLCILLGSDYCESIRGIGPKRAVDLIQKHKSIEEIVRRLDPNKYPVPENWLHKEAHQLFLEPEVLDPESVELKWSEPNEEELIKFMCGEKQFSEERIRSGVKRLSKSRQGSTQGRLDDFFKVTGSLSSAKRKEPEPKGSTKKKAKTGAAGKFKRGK
UniProt P13807, sequence (P13807 whole entry, looked up): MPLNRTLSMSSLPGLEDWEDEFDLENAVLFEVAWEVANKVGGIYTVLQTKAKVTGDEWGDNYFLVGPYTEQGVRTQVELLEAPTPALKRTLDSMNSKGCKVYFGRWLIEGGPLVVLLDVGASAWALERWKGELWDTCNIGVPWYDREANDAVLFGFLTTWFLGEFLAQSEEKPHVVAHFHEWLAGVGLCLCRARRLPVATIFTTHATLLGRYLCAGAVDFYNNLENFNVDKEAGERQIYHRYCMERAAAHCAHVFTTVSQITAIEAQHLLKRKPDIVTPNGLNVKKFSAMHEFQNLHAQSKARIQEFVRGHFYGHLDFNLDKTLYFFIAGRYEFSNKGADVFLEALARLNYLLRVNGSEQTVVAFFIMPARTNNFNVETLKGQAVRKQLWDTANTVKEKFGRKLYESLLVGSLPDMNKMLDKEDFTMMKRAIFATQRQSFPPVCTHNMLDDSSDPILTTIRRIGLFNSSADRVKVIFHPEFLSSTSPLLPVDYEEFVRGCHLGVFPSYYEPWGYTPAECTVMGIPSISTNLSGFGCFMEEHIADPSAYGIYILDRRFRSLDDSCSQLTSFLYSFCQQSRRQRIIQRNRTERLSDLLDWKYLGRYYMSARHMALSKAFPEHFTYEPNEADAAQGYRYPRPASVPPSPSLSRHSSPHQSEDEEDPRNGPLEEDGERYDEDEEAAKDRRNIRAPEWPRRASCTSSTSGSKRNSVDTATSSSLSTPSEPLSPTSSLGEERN
UniProt P49840, sequence (P49840 whole entry, looked up): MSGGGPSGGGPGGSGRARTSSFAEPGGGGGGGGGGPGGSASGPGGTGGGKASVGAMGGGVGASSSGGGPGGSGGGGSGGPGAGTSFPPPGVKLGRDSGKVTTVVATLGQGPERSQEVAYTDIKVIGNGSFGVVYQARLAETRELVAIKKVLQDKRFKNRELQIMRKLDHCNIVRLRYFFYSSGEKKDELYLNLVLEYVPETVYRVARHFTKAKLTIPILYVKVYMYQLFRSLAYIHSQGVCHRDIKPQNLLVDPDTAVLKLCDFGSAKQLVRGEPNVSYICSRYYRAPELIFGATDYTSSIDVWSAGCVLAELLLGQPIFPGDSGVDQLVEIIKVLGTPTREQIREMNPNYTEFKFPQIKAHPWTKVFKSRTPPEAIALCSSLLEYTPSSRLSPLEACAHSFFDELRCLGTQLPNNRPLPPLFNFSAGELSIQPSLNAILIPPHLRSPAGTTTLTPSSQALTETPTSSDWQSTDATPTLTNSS
UniProt P04066, sequence (P04066 whole entry, looked up): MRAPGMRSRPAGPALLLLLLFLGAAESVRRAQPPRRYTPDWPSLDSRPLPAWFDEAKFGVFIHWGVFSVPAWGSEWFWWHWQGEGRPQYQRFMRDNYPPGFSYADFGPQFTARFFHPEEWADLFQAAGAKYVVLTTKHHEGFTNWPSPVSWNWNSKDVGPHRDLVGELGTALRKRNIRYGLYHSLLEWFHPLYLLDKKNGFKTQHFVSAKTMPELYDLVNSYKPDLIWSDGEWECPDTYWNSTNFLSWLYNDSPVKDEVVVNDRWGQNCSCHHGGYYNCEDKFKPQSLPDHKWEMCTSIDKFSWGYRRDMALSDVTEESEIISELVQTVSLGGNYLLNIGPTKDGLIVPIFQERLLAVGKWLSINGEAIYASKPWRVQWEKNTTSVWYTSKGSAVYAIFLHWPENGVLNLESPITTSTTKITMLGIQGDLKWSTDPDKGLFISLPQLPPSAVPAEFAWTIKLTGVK
UniProt P15586, sequence (P15586 whole entry, looked up): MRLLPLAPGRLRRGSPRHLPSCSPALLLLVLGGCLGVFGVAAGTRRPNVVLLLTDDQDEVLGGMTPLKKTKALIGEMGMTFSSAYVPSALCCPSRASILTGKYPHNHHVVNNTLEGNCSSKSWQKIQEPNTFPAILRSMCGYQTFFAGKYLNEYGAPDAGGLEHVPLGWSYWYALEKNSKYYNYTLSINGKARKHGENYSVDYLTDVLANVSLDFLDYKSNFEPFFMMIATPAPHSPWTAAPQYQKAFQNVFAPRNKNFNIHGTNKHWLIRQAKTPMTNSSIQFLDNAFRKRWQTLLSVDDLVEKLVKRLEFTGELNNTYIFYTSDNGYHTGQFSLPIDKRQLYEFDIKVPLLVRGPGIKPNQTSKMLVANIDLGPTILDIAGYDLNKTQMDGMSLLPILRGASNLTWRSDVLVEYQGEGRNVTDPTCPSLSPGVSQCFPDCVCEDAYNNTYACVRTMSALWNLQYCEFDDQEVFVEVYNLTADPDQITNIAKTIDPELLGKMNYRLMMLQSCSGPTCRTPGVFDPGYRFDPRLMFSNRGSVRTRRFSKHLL
UniProt P55084, sequence (P55084 whole entry, looked up): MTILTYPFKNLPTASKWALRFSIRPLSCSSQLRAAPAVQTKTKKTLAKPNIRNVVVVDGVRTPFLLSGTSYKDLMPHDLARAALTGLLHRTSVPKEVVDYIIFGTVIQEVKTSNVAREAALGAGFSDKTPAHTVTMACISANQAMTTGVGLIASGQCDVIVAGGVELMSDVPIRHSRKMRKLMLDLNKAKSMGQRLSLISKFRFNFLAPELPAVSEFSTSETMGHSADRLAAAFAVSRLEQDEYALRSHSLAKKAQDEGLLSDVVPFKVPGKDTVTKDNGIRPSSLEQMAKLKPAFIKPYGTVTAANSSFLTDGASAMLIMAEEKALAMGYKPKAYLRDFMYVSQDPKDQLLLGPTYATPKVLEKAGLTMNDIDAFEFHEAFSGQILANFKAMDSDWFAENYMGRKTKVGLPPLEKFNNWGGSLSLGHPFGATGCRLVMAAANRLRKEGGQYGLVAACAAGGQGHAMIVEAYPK
UniProt P15104, sequence (P15104 whole entry, looked up): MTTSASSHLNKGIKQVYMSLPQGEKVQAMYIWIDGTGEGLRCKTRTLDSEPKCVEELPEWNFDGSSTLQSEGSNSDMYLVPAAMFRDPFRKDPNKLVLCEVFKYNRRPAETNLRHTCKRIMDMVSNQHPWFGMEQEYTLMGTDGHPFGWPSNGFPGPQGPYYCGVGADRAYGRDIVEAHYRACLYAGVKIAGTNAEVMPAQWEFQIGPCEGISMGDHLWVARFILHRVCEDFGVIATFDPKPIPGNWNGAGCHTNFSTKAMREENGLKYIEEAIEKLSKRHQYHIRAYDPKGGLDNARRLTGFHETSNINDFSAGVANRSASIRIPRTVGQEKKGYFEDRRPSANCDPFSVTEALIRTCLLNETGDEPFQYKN
UniProt P31150, sequence (P31150 whole entry, looked up): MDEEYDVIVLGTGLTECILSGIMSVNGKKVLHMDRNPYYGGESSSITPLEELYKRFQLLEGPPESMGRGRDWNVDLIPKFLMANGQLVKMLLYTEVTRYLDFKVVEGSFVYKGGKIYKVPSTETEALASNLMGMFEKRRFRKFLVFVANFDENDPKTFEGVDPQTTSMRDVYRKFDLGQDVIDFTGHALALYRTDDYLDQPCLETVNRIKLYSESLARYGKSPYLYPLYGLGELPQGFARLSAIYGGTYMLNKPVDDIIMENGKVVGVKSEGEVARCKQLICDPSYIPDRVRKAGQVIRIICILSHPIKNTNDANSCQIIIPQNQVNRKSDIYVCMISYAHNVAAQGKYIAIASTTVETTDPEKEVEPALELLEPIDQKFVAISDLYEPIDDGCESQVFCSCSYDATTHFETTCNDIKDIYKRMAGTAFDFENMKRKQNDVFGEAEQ
UniProt P55795, sequence (P55795 whole entry, looked up): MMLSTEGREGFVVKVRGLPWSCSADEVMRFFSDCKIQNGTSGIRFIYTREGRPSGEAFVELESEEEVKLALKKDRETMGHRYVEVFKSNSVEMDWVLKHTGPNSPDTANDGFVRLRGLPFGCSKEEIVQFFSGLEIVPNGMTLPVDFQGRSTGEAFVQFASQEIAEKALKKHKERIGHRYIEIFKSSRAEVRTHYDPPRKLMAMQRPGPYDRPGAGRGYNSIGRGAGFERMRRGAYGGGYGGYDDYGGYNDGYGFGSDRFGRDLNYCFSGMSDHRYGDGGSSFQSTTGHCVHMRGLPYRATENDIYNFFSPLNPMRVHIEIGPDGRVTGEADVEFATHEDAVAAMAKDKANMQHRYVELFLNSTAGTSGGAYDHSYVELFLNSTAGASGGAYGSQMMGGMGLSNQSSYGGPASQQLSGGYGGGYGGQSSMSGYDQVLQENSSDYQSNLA

| Target | log2 fold change |
| --- | --- |
| GTF2H3 (UniProt Q13889) | 0.087 |
| H2AFX (UniProt P16104) | -0.005 |
| FUT8 (UniProt Q9BYC5) | -0.048 |
| HNRNPK isoform 2 (UniProt P61978) | 0.064 |
| GLB1 (UniProt P16278) | 0.022 |
| HLTF (UniProt Q14527) | 0.045 |
| GOLGB1 isoform 2 (UniProt Q14789) | 0.058 |
| HDHD2 (UniProt Q9H0R4) | -0.069 |
| GBA2 (UniProt Q9HCG7) | -0.108 |
| FANCD2 isoform 1 (UniProt Q9BXW9) | 0.002 |
| IFRD1 (UniProt O00458) | 0.243 |
| HMGN2 (UniProt P05204) | 0.111 |
| GPX4 (UniProt P36969) | 0.02 |
| GYG1 (UniProt P46976) | 0.643 (active) |
| GTF2A1 (UniProt P52655) | 0.051 |
| GABPA (UniProt Q06546) | -0.01 |
| GLUL (UniProt P15104) | -0.019 |
| GLUD1 (UniProt P00367) | 0.173 |
| HDGFL2 (UniProt Q7Z4V5) | -0.008 |
| FBL (UniProt P22087) | 0.119 |

| Target | log2 fold change |
| --- | --- |
| HIST2H2BF isoform 2 (UniProt Q5QNW6) | 0.06 |
| HNRNPUL2 (UniProt Q1KMD3) | 0.007 |
| GYS1 (UniProt P13807) | 0.782 (active) |
| GCDH (UniProt Q92947) | -0.026 |
| HADHB (UniProt P55084) | 0.006 |
| GSTM4 (UniProt Q03013) | 0.036 |
| FCHO1 (UniProt O14526) | -0.059 |
| HOMER1 (UniProt Q86YM7) | 0.056 |
| FOXK1 (UniProt P85037) | 0.262 |
| HEXB (UniProt P07686) | -0.026 |
| GEMIN2 (UniProt O14893) | 0.002 |
| GSK3A (UniProt P49840) | -0.028 |
| GLRX3 (UniProt O76003) | 0.001 |
| FUCA1 (UniProt P04066) | -0.018 |
| GNS (UniProt P15586) | 0.002 |
| HNRNPH2 (UniProt P55795) | 0.009 |
| GDI1 (UniProt P31150) | 0.032 |
| GCLM (UniProt P48507) | 0.012 |
| FEN1 (UniProt P39748) | -0.051 |
